Laboratory results: PubChem BioAssay (NCATS)
Results filed as inconclusive are left out. Entries that show only a call come without a potency. Unmarked numbers belong to inactive results. Calls of active or inactive are those of the source. Unless noted, calls come from the whole dose curve.

What was measured:
[1] = qHTS for Inhibitors of the Functional Ribonucleoprotein Complex (vRNP) of Lassa (LASV) Arenavirus: LASV Primary Screen - GLuc reporter signal (AID 1347082; calls by dose curve; tested in HEK293 reporter line; note: nearly all actives have a fitted effect of over 60% in size; for activity change, negative = inhibition: series mostly up to about 57 µM)
[2] = qHTS for Inhibitors of the Functional Ribonucleoprotein Complex (vRNP) of Lassa (LASV) Arenavirus: Viability assay - alamar blue signal for LASV Primary Screen (AID 1347083; calls by dose curve; tested in HEK293 reporter line; note: nearly all actives have a fitted effect of over 80% in size; for activity change, negative = reduced viability: series mostly up to about 57 µM)
[3] = qHTS for Inhibitors of the Functional Ribonucleoprotein Complex (vRNP) of Lymphocytic Choriomeningitis Arenaviruses (LCMV): Viability assay - alamar blue signal for LCMV Primary Screen (AID 1347085; calls by dose curve; tested in HEK293 reporter line; note: nearly all actives have a fitted effect of over 80% in size; for activity change, negative = lower viability: series mostly up to about 57 µM)
[4] = molecular target: Nucleoprotein (Lymphocytic choriomeningitis virus (strain Armstrong)) (UniProt P09992); test: qHTS for Inhibitors of the Functional Ribonucleoprotein Complex (vRNP) of Lymphocytic Choriomeningitis Arenaviruses (LCMV): LCMV Primary Screen - GLuc reporter signal (AID 1347086); note: nearly all actives have a fitted effect of over 70% in size; for activity change, negative = inhibition: series mostly up to about 57 µM
Sequence of Nucleoprotein (Lymphocytic choriomeningitis virus (strain Armstrong)) (P09992 whole entry, looked up): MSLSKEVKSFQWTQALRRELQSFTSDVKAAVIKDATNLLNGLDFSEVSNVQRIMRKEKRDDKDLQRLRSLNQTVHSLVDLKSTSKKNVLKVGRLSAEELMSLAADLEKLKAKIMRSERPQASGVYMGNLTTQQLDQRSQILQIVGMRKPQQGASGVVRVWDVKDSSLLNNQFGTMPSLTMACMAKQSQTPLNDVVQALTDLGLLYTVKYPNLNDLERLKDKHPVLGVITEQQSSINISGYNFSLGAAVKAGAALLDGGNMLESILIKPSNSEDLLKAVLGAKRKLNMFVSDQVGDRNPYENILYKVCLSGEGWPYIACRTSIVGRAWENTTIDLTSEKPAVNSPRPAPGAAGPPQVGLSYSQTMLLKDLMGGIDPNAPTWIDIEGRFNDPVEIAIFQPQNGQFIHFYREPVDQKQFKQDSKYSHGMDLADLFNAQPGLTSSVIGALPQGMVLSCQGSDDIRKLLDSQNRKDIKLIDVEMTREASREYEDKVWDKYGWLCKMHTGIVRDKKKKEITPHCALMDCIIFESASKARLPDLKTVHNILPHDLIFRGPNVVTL
Potency is the fitted concentration of half-maximal effect.

Row | Structure (SMILES) | Potency [1] | Potency [2] | Potency [3] | Potency [4] | activity change, negative = inhibition [1] | activity change, negative = reduced viability [2] | activity change, negative = lower viability [3] | activity change, negative = inhibition [4]
1 | CC(=O)OC1c2c(ccc3ccc(=O)oc23)OC(C)(C)C1OC(=O)CC(C)C (stereo not given) | inactive | inactive | inactive | inactive | – | – | – | –
2 | O=C(NC(Cc1ccccc1)C(=O)O)c1ccccc1 (stereo not given) | inactive | inactive | inactive | inactive | – | – | – | –
3 | Cc1[nH]c(C=C2C(=O)Nc3ccc(S(=O)(=O)N(C)c4cccc(Cl)c4)cc32)c(C)c1C(=O)N1CCN(C)CC1 | inactive | inactive | inactive | inactive | – | – | – | –
4 | OCCc1c[nH]c2ccccc12 | inactive | inactive | inactive | inactive | – | – | – | –
5 | Nc1ncnc2c1ncn2[C@H]1O[C@H](CO)[C@@H](O)[C@@H]1O | inactive | inactive | inactive | inactive | – | – | – | –
6 | Cc1cc(=O)oc2cc3c(cc12)OCO3 | inactive | inactive | inactive | inactive | – | – | – | –
7 | CC1C2CC(CC2C2CCCC(O)C2)C1(C)C (stereo not given) | inactive | inactive | inactive | inactive | – | – | – | –
8 | CC1=C(O)C(=O)OC1C (stereo not given) | inactive | inactive | inactive | inactive | – | – | – | –
9 | COc1cc2c(cc1OC)C(C(=O)c1ccc(OC)c(OC)c1O)=NCC2 | inactive | inactive | inactive | inactive | – | – | – | –
10 | CCCCOC(=O)C(C)OC(=O)CCC (stereo not given) | inactive | inactive | inactive | inactive | – | – | – | –
11 | C=C(C)[C@H]1CC=C(CO)CC1 | inactive | inactive | inactive | inactive | – | – | – | –
12 | C/C=C(\C)C(=O)O[C@H]1C[C@@]2(C)CCC(C(C)C)C2(O)CC[C@@]1(C)O (stereo not given in full) | inactive | inactive | inactive | inactive | – | – | – | –
13 | C=C1CC/C=C(\C)CC[C@@H]2[C@@H]1CC2(C)C | inactive | inactive | inactive | inactive | – | – | – | –
14 | COc1c(O)ccc2c1-c1c3c(cc4c1C(C2)N(C)CC4)OCO3 (stereo not given) | inactive | inactive | inactive | inactive | – | – | – | –
15 | COc1cc(C2c3cc4c(c(O)c3CC3COC(=O)C32)OCO4)cc(OC)c1O (stereo not given) | inactive | inactive | inactive | inactive | – | – | – | –
16 | COc1c(O)c(O)c2oc(-c3ccccc3)cc(=O)c2c1OC | inactive | inactive | inactive | inactive | – | – | – | –
17 | CC1OC(Oc2ccc3ccc(=O)oc3c2-c2c(O)ccc3cc(Oc4ccc5ccc(=O)oc5c4)c(=O)oc23)C(O)C(O)C1O (stereo not given) | inactive | inactive | inactive | inactive | – | – | – | –
18 | C/C=C(/C)C(=O)O[C@@H]1c2c(ccc3ccc(=O)oc23)O[C@@H]1C(C)(C)OC(C)=O | inactive | inactive | inactive | inactive | – | – | – | –
19 | CNC(=O)c1cccc(-c2ccc3c(N4CCOC[C@H]4C)nc(N4CCOC[C@H]4C)nc3n2)c1 | 137 nM (active) | 137 nM (active) | 153 nM (active) | 137 nM (active) | – | – | – | –
20 | Cc1ccc(C(C)C)cc1O | inactive | inactive | inactive | inactive | – | – | – | –

Row | Structure (SMILES) | Potency [1] | Potency [2] | Potency [3] | Potency [4] | activity change, negative = inhibition [1] | activity change, negative = reduced viability [2] | activity change, negative = lower viability [3] | activity change, negative = inhibition [4]
21 | C=CC(C)=CCC=C(C)C | inactive | inactive | inactive | inactive | – | – | – | –
22 | CC(=O)O[C@@]1(C)C[C@@H](O)[C@]2(O)C=CO[C@@H](O[C@@H]3O[C@H](CO)[C@@H](O)[C@H](O)[C@H]3O)[C@@H]21 | inactive | inactive | inactive | inactive | – | – | – | –
23 | O=C(/C=C/c1ccccc1)NCCc1cnc[nH]1 | inactive | inactive | inactive | inactive | – | – | – | –
24 | COc1cc2c(c(OC)c1OC)-c1c(cc(OC)c(OC)c1OC)CC(C)C(C)C2 (stereo not given) | inactive | inactive | inactive | inactive | – | – | – | –
25 | CC1=C(/C=C/C(C)=C/C=C/C(C)=C/C=C/C=C(C)/C=C/C=C(\C)C=O)C(C)(C)CCC1 | inactive | inactive | inactive | inactive | – | – | – | –
26 | O=c1cc(-c2ccc(O)cc2)oc2c([C@@H]3O[C@H](CO)[C@@H](O)[C@H](O)[C@H]3O)c(O)c([C@@H]3O[C@H](CO)[C@@H](O)[C@H](O)[C@H]3O)c(O)c12 | inactive | inactive | inactive | inactive | – | – | – | –
27 | O=C(O)c1cccc(C(=O)O)n1 | inactive | inactive | inactive | inactive | – | – | – | –
28 | CCCCCCCCO[C@@H]1O[C@H](CO)[C@@H](O)[C@H](O)[C@H]1O | inactive | inactive | inactive | inactive | – | – | – | –
29 | Cc1cc(=O)c2c(O)c3c(O)cc(O)c4c5c(O)cc(O)c6c(O)c7c(=O)cc(C)c8c1c2c(c34)c(c65)c78 | inactive | inactive | inactive | inactive | – | – | – | –
30 | Cn1c2ccccc2c2c3c(c4c5ccccc5n(CCC#N)c4c21)CNC3=O | 8630 nM (active) | 485 nM (active) | 3850 nM (active) | 6110 nM (active) | – | – | – | –
31 | COC(=O)c1ccc(OC)cc1 | inactive | inactive | inactive | inactive | – | – | – | –
32 | OC[C@H]1O[C@@H]2O[C@H]3[C@H](O)[C@@H](O)[C@@H](O[C@H]4[C@H](O)[C@@H](O)[C@@H](O[C@H]5[C@H](O)[C@@H](O)[C@@H](O[C@H]6[C@H](O)[C@@H](O)[C@@H](O[C@H]7[C@H](O)[C@@H](O)[C@@H](O[C@H]8[C@H](O)[C@@H](O)[C@@H](O[C@H]9[C@H](O)[C@@H](O)[C@@H](O[C@H]1[C@H](O)[C@H]2O)O[C@@H]9CO)O[C@@H]8CO)O[C@@H]7CO)O[C@@H]6CO)O[C@@H]5CO)O[C@@H]4CO)O[C@@H]3CO | inactive | inactive | inactive | inactive | – | – | – | –
33 | COC(=O)[C@@H]1CC2=CC(=O)CC[C@]2(C)[C@@]23O[C@@H]2C[C@@]2(C)[C@H](CC[C@@]24CCC(=O)O4)[C@@H]13 | inactive | inactive | inactive | inactive | – | – | – | –
34 | C[N+](C)(C)CCOP(=O)([O-])OC[C@H](O)CO | inactive | inactive | inactive | inactive | – | – | – | –
35 | CC[C@]1(O)C[C@@H]2CN(CCc3c([nH]c4ccccc34)[C@@](C(=O)OC)(c3cc4c(cc3OC)N(C=O)[C@@H]3C45CCN4CC=C[C@](CC)([C@H]45)[C@@H](OC(C)=O)[C@]3(O)C(=O)OC)C2)C1 (stereo not given in full) | inactive | inactive | inactive | inactive | – | – | – | –
36 | CO[C@H]1/C=C\O[C@@]2(C)Oc3c(C)c(O)c4c(O)c(c5c(nc6cc(C)ccn65)c4c3C2=O)NC(=O)C(C)=CC=C[C@H](C)[C@H](O)[C@@H](C)[C@@H](O)[C@@H](C)[C@H](OC(C)=O)[C@H]1C | inactive | inactive | inactive | inactive | – | – | – | –
37 | COc1cc2c(c(OC)c1OC)-c1c(cc(OC)c(OC)c1OC)C[C@](C)(O)[C@@H](C)C2 | inactive | inactive | inactive | inactive | – | – | – | –
38 | CC1(C)CCc2c([nH]c3ccccc3c2=O)O1 | inactive | inactive | inactive | inactive | – | – | – | –
39 | CC(C)CCO | inactive | inactive | inactive | inactive | – | – | – | –
40 | C[N+](C)(C)C[C@H](O)CC(=O)[O-] | inactive | inactive | inactive | inactive | – | – | – | –

Row | Structure (SMILES) | Potency [1] | Potency [2] | Potency [3] | Potency [4] | activity change, negative = inhibition [1] | activity change, negative = reduced viability [2] | activity change, negative = lower viability [3] | activity change, negative = inhibition [4]
41 | CC(=Cc1ccccc1)C=C1SC(=S)N(CC(=O)O)C1=O | inactive | inactive | inactive | inactive | – | – | – | –
42 | COC(=O)c1nccc2c1[nH]c1ccccc12 | inactive | inactive | inactive | inactive | – | – | – | –
43 | CC/C=C/CCO | inactive | inactive | inactive | inactive | – | – | – | –
44 | COc1ccc(-c2coc3cc(OC)cc(O)c3c2=O)cc1 | inactive | inactive | inactive | inactive | – | – | – | –
45 | CON(C)C(=O)N1N=C(c2cc(F)ccc2F)S[C@]1(CCCN)c1ccccc1 | inactive | inactive | inactive | inactive | – | – | – | –
46 | O=c1c(-c2ccc(O)cc2)coc2cc(OC3OC(CO)C(O)C(O)C3O)ccc12 (stereo not given) | inactive | inactive | inactive | inactive | – | – | – | –
47 | CCC(C)(O)C(=O)N[C@H]1CCCN1C(=O)/C=C/c1ccccc1 (stereo not given in full) | inactive | inactive | inactive | inactive | – | – | – | –
48 | COc1ccc2c(c1)OC[C@H]1c3cc4c(cc3O[C@@H]21)OCO4 | inactive | inactive | inactive | inactive | – | – | – | –
49 | O=Cc1ccnc2ccccc12 | inactive | inactive | inactive | inactive | – | – | – | –
50 | C=C(C)C1Cc2cc3ccc(=O)oc3cc2O1 (stereo not given) | inactive | inactive | inactive | inactive | – | – | – | –
51 | Oc1ccc(C=Cc2cc(O)cc(O)c2)cc1 | inactive | inactive | inactive | inactive | – | – | – | –
52 | COc1cc(=O)n(C)c2c(OCC3OC(C)(C)OC3(C)C)cccc12 (stereo not given) | inactive | inactive | inactive | inactive | – | – | – | –
53 | CC(O)CC(=O)O (stereo not given) | inactive | inactive | inactive | inactive | – | – | – | –
54 | CC/C=C\C/C=C\C/C=C\C/C=C\C=C\C(O)CCCC(=O)O (stereo not given) | – | – | – | – | 1.12% [at 0.757 µM] | 9.64% [at 0.757 µM] | 6.07% [at 0.757 µM] | 1.64% [at 0.757 µM]
55 | C/C(=C/C=C/[C@@H](C)C(=O)O)[C@H]1CN[C@H](C(=O)O)[C@H]1CC(=O)O | inactive | inactive | inactive | inactive | – | – | – | –
56 | CC1(C)CCC[C@]2(C)[C@H]3CCO[C@]3(C)CC[C@@H]12 | inactive | inactive | inactive | inactive | – | – | – | –
57 | CC(=O)OC1[C@H](Oc2c(O)c(C)c3c4c2[C@@H](C)CC[C@@H]4[C@@H](C)C[C@@H]3C=C(C)C)OC[C@@H](O)[C@@H]1O (stereo not given in full) | inactive | inactive | inactive | inactive | – | – | – | –
58 | CC(=O)C1CCC2(O)C3CCC4=CC(=O)CCC4(C)C3CCC12C (stereo not given) | inactive | inactive | inactive | inactive | – | – | – | –
59 | CCCCC#Cc1nc(NC)c2ncn([C@@H]3O[C@H](CO)[C@@H](O)[C@H]3O)c2n1 | inactive | inactive | inactive | inactive | – | – | – | –
60 | CC1(C)CCC[C@]2(C)[C@H]3CC(=O)O[C@]3(C)CC[C@@H]12 | inactive | inactive | inactive | inactive | – | – | – | –
